Measurements reported in PubChem BioAssay (NCI).
About 83,000 compounds went through this panel and 20% of them were active in at least one assay; those are over-represented in the sample as a whole.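 96-well plates, one dose, 48 hours. Percent growth reported; active if below 10.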 Values without a mark were called inactive. Active and inactive are the calls of the source.

Columns and labels:
Test in all cases: NCI-60 one-dose screen, 48 h (100 = growth as untreated, 0 = no growth, -100 = all killed)
Details in all cases: 10 µM unless noted
T-47D breast = tested on: T-47D breast
BT-549 breast = tested on: BT-549 breast
MDA-MB-435 melanoma = tested on: MDA-MB-435 melanoma
SW-620 colon = tested on: SW-620 colon
MCF7 breast = tested on: MCF7 breast
HCT-116 colon = tested on: HCT-116 colon
HCC-2998 colon = tested on: HCC-2998 colon
KM12 colon = tested on: KM12 colon

| SMILES | growth (T-47D breast) | growth (BT-549 breast) | growth (MDA-MB-435 melanoma) | growth (SW-620 colon) | growth (MCF7 breast) | growth (HCT-116 colon) | growth (HCC-2998 colon) | growth (KM12 colon) |
| --- | --- | --- | --- | --- | --- | --- | --- | --- |
| O=c1c2c3c(sc2n2c(CCl)nnc2n1Cc1ccccc1)CCCC3 | -69.9% (active) | -93.5% (active) | -64.5% (active) | -82.9% (active) | -79.9% (active) | -56.2% (active) | -69.3% (active) | -69.6% (active) |
| C/C(Cc1ccc(Cl)cc1)=C(\c1ccc(OCCN2CCCCCC2)cc1)c1ccc(OC(=O)Cc2ccccc2)cc1 | 57.6% | 89.3% | 46.3% | 57.4% | 18.6% | 38.2% | 22.3% | 50.2% |
| COc1ccc2[nH]c(=O)c(/C=C/C(=O)c3ccc(Nc4nccc(-c5ccc6ccccc6c5)n4)cc3)cc2c1 | 97.2% | 98.9% | 108% | 97.1% | 92.8% | 91.1% | 104% | 93.3% |
| CCN(C(=O)CN1CCN(c2cc3c(cc2F)c(=O)c(C(=O)O)cn3C2CC2)CC1)c1nc(-c2ccc(OC)cc2)cs1 | 78.7% | 73.1% | 53.2% | 49% | 73.9% | 40% | 85.4% | 52.9% |
| NCc1cn2cc(Cl)sc2n1 | 111% | 111% | 113% | 106% | 95% | 107% | 102% | 106% |
| CCCCCCCCCCCCCCCCNCCC[C@@H](C)[C@H]1CC[C@H]2[C@@H]3[C@H](OCCCN)C[C@@H]4C[C@H](OCCCN)CC[C@]4(C)[C@H]3C[C@H](OCCCN)[C@]12C | -20.9% (active) | -26% (active) | -28.3% (active) | -25.3% (active) | -44.3% (active) | -16.6% (active) | -32.4% (active) | -24.3% (active) |
| O=C1C2CC=CCC2C(=O)N1CNc1ccc(Cl)cc1 (configuration not stated) | 86.2% | 84.1% | 108% | 94% | 102% | 90.1% | 98.8% | 104% |
| CN(C)c1ccc(C2Nc3ccccc3-n3cccc32)cc1 (configuration not stated) | 55.6% | 99.8% | 96.5% | 97.6% | 38.4% | 97.4% | 85.2% | 97.7% |
| C=C1CCC2C3(C)COC(c4ccccc4Br)OC3CCC2(C)C1C/C=C1/C(=O)OCC1OC(C)=O (configuration not stated) | -68.9% (active) | -74.2% (active) | -38.6% (active) | -73.1% (active) | -68.9% (active) | -91% (active) | 55.4% | -56.7% (active) |
| NS(=O)(=O)c1ccc(-n2ncc3c(=O)[nH]c(CN4CCN(c5cc6c(cc5F)c(=O)c(C(=O)O)cn6C5CC5)CC4)nc32)cc1 | 106% | 68.9% | 99.9% | 98.8% | 94.9% | 100% | 93.9% | 102% |
| CN[C@@]12CC3(C=CC(=O)C=C3)O[C@]1(Cc1ccc(OC)cc1)N(C)C(=O)N2 | 47.8% | 44.3% | 31.4% | 24.6% | 16.4% | 4.01% (active) | 100% | 98.2% |
| CCOC(=O)c1cnc2ccc(Br)cc2c1Nc1cccc(S(=O)(=O)NC)c1 | 86% | 101% | 105% | 91.9% | 91.3% | 84.7% | 97% | 98.7% |
| O=C1O[C@H]([C@H](O)CO)C(O)=C1O | 114% | 93.1% | 106% | 87.3% | 103% | 98.2% | 98.3% | 103% |
| OC(c1cc(-c2ccccc2)nc2ccc(Cl)cc12)C1CCCCN1 (configuration not stated) | 19.9% | 91.5% | 42.6% | 21.2% | -41% (active) | 33.4% | -87.7% (active) | 6.52% (active) |
